Laboratory results: PMC7862700, “An all-to-all approach to the identification of sequence-specific readers for epigenetic DNA modifications on cytosine”

Legend:
Assay in all cases: DAPPL (digital affinity profiling via proximity ligation, sequencing); 10 mM Tris-HCl pH 7.5, 50 mM NaCl, 1 mM DTT, 4% glycerol, room temperature, 30 min; GST-TFs on glutathione beads, 16-mer random dsDNA library, 0.1% formaldehyde crosslink after washing; high values mean tight binding
Settings in all cases: protein: recombinant; tags: N-terminal GST; dsDNA, one strand shown
ELK1 = target: T1, ELK1 (Homo sapiens, UniProt P19419 1-428)
T1 sequence: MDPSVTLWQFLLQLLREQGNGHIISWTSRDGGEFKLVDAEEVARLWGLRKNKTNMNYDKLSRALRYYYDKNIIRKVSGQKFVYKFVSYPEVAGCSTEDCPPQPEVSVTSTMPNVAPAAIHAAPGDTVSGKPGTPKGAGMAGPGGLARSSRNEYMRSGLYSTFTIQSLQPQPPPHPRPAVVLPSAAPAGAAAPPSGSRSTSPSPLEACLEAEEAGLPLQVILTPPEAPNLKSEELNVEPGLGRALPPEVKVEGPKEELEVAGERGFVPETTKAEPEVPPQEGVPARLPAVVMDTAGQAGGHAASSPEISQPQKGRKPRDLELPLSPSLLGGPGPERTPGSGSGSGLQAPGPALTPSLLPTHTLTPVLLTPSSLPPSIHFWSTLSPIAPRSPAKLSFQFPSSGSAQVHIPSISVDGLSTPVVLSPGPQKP
How it was run: (§1)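 Human transcription factors were made in yeast as GST fusions, captured on glutathione beads and barcoded with DNA. With a tag-only sample included, the pool was incubated with 200 nmole of a random double-stranded 16-mer DNA library in Tris/NaCl/DTT/glycerol buffer at room temperature for 30 min, then crosslinked with 0.1% formaldehyde after washing, ligated by proximity, amplified and sequenced. For binding signal, each hexamer's read frequency for a factor is divided by its frequency for the tag-only sample.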

GABPA = target: T2, GABPA (Homo sapiens, UniProt Q06546 1-454)
T2 sequence: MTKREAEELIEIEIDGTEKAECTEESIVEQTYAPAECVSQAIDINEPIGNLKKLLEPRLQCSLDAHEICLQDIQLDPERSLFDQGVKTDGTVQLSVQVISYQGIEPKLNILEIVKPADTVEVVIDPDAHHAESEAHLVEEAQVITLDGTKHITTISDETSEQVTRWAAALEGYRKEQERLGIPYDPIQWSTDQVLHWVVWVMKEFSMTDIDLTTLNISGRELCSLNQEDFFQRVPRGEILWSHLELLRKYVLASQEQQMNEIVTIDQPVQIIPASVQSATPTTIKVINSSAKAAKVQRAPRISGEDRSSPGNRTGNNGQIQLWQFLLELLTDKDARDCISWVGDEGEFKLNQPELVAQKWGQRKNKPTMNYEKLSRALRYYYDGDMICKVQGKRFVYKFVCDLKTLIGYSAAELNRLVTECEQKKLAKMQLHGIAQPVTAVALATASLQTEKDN
How it was run: as §1

ELF1 = ELF1 (Homo sapiens, UniProt P32519 1-619)
How it was run: as §1

EHF = target: T3, EHF (Homo sapiens, UniProt Q9NZC4 1-300)
T3 sequence: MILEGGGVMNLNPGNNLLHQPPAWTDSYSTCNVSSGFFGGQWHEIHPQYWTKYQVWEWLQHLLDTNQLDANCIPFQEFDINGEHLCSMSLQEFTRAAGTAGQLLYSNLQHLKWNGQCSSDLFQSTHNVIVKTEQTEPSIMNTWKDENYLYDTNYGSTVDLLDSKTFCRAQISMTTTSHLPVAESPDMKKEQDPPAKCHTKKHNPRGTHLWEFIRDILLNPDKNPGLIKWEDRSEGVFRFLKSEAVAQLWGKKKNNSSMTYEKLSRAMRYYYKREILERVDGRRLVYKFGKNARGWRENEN
How it was run: as §1

SPIB = SPIB (Homo sapiens, UniProt Q01892 1-262)
How it was run: as §1

SPIC = target: T4, SPIC (Homo sapiens, UniProt Q8N5J4 1-248)
T4 sequence: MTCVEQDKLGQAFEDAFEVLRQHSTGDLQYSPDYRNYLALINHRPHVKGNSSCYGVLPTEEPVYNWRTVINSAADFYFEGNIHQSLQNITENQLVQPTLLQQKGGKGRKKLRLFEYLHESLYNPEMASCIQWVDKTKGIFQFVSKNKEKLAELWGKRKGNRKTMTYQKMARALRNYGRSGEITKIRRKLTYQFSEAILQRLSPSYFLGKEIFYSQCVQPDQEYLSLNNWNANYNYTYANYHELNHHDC
How it was run: as §1

ELK4 = target: T5, ELK4 (Homo sapiens, UniProt P28324-2 1-405)
T5 sequence: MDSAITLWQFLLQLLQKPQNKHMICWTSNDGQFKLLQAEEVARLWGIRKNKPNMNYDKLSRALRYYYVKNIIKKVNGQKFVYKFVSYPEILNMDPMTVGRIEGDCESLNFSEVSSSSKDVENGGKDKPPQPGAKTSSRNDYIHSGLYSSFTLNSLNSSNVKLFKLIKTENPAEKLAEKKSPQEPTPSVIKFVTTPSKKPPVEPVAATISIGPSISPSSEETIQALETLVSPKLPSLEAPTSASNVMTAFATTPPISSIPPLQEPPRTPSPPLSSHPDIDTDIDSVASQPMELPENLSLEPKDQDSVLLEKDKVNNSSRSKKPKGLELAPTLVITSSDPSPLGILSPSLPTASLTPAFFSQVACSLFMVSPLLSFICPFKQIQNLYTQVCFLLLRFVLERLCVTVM
How it was run: as §1

ETV1 = ETV1 (Homo sapiens, UniProt P50549 1-477)
How it was run: as §1

SPDEF = target: T6, SPDEF (Homo sapiens, UniProt O95238 1-335)
T6 sequence: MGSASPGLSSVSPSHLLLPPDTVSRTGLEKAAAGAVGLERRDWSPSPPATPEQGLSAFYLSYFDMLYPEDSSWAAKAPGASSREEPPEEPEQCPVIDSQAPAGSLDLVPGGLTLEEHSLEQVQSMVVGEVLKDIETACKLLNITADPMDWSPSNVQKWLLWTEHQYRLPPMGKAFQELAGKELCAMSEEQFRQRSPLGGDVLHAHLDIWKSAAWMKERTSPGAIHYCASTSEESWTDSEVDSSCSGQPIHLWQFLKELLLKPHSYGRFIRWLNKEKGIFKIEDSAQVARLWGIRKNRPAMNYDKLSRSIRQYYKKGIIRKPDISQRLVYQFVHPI
How it was run: as §1

ETV3 = target: T7, ETV3 (Homo sapiens, UniProt P41162-2 1-143)
T7 sequence: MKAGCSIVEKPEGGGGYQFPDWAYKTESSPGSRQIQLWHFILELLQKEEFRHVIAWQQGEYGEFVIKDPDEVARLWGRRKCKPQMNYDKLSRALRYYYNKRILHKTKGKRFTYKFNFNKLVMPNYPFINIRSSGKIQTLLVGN
How it was run: as §1

ETV6 = ETV6 (Homo sapiens, UniProt P41212 1-452)
How it was run: as §1

ERG = target: T8, ERG (Homo sapiens, UniProt P11308 1-479)
T8 sequence: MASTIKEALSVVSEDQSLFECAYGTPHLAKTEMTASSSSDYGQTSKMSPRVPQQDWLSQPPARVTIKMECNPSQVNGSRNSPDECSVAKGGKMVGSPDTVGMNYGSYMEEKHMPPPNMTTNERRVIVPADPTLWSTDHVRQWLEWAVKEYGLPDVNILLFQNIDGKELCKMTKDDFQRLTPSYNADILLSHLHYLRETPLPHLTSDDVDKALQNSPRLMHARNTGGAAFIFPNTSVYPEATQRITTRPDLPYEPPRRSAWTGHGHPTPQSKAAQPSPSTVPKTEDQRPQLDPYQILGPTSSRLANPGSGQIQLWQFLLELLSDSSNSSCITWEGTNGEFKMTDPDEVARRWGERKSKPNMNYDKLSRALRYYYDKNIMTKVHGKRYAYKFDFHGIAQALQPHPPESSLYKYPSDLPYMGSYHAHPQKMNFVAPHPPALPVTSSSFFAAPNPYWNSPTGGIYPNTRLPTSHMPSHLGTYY
How it was run: as §1

ELK3 = target: T9, ELK3 (Homo sapiens, UniProt P41970 1-407)
T9 sequence: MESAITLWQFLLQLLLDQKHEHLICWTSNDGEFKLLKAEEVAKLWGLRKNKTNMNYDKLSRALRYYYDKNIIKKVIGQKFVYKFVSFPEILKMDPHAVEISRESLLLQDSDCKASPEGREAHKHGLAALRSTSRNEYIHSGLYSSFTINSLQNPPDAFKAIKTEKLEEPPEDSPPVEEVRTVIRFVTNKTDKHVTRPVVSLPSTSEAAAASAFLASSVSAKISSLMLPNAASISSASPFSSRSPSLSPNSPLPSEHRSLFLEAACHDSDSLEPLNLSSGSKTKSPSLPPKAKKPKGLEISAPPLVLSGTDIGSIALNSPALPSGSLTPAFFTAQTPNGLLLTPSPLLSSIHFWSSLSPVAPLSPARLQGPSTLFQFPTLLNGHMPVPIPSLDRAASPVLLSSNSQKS
How it was run: as §1

ELF4 = ELF4 (Homo sapiens, UniProt Q99607 1-663)
How it was run: as §1

ELF3 = target: T10, ELF3 (Homo sapiens, UniProt P78545 1-371)
T10 sequence: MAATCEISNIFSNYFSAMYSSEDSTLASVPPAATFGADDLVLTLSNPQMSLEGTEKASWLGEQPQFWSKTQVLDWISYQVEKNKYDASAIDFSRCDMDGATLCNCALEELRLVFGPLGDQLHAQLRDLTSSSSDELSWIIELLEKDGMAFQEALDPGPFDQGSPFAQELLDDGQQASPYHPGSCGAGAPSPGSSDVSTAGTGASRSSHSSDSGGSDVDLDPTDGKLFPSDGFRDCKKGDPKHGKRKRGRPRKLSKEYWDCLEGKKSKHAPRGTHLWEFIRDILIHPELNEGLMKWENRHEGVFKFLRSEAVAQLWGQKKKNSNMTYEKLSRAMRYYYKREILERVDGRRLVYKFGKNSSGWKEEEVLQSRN
How it was run: as §1

ERF = target: T11, ERF (Homo sapiens, UniProt P50548 1-548)
T11 sequence: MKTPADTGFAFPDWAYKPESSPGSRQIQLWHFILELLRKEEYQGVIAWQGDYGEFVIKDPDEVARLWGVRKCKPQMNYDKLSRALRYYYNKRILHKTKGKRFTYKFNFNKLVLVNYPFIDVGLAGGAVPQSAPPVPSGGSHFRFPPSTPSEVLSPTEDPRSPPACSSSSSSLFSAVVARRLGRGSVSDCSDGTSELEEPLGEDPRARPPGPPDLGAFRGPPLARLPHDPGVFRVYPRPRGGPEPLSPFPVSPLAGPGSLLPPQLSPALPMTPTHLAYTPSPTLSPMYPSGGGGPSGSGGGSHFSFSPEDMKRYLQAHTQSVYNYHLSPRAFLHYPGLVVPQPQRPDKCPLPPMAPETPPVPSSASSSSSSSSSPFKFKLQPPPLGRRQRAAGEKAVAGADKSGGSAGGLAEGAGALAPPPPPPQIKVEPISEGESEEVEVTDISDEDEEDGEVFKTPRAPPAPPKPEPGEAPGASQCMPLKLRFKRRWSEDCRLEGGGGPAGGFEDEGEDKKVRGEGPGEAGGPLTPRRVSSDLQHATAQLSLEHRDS
How it was run: as §1

ETV3L = target: T12, ETV3L (Homo sapiens, UniProt Q6ZN32 1-361)
T12 sequence: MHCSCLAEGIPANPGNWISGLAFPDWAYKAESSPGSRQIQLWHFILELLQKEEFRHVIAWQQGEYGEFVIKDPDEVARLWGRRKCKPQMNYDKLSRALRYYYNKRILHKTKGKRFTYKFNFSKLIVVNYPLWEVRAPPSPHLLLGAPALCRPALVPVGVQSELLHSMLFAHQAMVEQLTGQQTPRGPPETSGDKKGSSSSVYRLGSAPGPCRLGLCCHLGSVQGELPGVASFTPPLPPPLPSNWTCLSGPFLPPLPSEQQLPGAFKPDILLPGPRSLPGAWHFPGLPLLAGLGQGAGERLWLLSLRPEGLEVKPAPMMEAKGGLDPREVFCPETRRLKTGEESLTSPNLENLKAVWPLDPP
How it was run: as §1

ETV7 = target: T13, ETV7 (Homo sapiens, UniProt Q9Y603 1-341)
T13 sequence: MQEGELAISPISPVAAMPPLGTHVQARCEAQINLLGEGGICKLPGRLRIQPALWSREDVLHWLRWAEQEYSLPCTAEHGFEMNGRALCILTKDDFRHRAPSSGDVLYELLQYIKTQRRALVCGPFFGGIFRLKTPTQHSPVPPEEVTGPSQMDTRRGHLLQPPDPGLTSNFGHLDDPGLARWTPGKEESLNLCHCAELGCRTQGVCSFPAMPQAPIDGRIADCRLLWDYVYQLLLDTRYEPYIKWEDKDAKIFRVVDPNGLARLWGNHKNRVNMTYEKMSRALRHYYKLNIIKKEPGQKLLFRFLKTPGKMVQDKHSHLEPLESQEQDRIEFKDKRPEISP
How it was run: as §1

Sequence of SPIB (Q01892 whole entry): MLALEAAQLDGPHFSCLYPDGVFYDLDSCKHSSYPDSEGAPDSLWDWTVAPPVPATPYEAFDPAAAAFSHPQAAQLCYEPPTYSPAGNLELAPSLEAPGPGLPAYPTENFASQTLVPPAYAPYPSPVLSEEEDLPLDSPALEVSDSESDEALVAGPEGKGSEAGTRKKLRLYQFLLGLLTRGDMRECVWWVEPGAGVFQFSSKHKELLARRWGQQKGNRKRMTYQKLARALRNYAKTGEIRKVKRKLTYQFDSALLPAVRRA
Sequence of ELF1 (P32519 whole entry): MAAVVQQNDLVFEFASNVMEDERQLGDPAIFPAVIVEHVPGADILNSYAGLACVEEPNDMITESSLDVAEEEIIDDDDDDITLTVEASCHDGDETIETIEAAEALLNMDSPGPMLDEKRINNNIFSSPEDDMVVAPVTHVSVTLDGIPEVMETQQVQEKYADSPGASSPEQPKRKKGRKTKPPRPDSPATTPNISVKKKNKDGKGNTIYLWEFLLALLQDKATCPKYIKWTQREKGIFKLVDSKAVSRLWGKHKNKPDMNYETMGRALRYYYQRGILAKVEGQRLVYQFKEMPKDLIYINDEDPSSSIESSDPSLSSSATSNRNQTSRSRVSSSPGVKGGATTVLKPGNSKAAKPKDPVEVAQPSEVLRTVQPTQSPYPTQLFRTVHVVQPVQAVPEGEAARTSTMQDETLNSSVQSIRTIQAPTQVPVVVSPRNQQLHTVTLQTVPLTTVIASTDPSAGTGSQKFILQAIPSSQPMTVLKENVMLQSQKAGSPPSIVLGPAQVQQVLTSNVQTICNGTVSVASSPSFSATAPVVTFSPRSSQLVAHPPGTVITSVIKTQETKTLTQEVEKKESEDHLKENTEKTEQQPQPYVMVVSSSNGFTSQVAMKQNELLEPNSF
Sequence of ETV1 (P50549 whole entry): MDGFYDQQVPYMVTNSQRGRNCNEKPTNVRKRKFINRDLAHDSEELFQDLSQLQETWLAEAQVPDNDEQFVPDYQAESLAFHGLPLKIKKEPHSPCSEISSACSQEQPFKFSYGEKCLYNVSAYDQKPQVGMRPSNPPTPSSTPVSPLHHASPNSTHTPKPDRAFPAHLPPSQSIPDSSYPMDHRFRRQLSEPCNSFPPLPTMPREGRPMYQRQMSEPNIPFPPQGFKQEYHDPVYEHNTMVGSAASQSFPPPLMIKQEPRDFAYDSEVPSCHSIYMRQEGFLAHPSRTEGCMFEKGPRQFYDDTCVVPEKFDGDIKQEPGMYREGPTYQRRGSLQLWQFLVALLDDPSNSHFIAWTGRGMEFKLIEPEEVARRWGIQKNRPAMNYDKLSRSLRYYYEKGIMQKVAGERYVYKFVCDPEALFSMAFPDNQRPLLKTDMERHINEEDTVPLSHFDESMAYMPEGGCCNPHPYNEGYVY
Sequence of ETV6 (P41212 whole entry): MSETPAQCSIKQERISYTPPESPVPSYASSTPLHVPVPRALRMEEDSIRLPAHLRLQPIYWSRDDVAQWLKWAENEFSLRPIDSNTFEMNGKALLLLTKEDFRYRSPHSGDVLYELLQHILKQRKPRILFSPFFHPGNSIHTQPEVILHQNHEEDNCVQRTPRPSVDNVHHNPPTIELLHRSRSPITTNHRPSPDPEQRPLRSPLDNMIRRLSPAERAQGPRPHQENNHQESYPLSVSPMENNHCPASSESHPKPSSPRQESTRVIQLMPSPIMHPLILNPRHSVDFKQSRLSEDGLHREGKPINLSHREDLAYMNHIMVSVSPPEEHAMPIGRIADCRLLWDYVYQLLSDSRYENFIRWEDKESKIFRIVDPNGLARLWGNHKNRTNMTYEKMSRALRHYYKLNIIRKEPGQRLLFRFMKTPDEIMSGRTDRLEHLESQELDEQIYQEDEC
Sequence of ELF4 (Q99607 whole entry): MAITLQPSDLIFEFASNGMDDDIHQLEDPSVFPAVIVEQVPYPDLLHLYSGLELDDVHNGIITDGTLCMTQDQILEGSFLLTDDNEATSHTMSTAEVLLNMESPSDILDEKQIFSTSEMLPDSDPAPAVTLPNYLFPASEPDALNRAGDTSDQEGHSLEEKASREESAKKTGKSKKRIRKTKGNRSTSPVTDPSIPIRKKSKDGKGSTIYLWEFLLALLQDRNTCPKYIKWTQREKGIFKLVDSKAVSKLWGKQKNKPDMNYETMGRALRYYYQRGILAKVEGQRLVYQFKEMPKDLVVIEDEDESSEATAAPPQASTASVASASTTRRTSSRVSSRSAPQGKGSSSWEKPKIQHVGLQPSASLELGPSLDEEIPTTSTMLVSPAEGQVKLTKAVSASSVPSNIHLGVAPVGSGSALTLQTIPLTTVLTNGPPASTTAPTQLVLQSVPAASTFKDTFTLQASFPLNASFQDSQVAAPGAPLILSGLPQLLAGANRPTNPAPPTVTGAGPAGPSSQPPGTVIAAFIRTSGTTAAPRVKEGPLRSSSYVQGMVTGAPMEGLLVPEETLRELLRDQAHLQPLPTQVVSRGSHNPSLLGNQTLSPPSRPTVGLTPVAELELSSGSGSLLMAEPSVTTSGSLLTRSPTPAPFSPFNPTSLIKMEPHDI

Row | Sequence | binding signal (ELK1) | binding signal (GABPA) | binding signal (ELF1) | binding signal (EHF) | binding signal (SPIB) | binding signal (SPIC) | binding signal (ELK4) | binding signal (ETV1) | binding signal (SPDEF) | binding signal (ETV3) | binding signal (ETV6) | binding signal (ERG) | binding signal (ELK3) | binding signal (ELF4) | binding signal (ELF3) | binding signal (ERF) | binding signal (ETV3L) | binding signal (ETV7)
1 | TGAATC | 1.01 fold enrichment (6-mer frequency, TF over GST control) | 1.05 fold enrichment (6-mer frequency, TF over GST control) | 1 fold enrichment (6-mer frequency, TF over GST control) | 1.04 fold enrichment (6-mer frequency, TF over GST control) | 1.04 fold enrichment (6-mer frequency, TF over GST control) | 1.01 fold enrichment (6-mer frequency, TF over GST control) | 1.03 fold enrichment (6-mer frequency, TF over GST control) | 1.01 fold enrichment (6-mer frequency, TF over GST control) | 1.11 fold enrichment (6-mer frequency, TF over GST control) | 1.01 fold enrichment (6-mer frequency, TF over GST control) | 1.01 fold enrichment (6-mer frequency, TF over GST control) | – | – | – | – | – | – | –
2 | CTAGCC | – | 1 fold enrichment (6-mer frequency, TF over GST control) | 1.07 fold enrichment (6-mer frequency, TF over GST control) | 1 fold enrichment (6-mer frequency, TF over GST control) | 1.02 fold enrichment (6-mer frequency, TF over GST control) | 1.08 fold enrichment (6-mer frequency, TF over GST control) | 1.1 fold enrichment (6-mer frequency, TF over GST control) | – | 1.02 fold enrichment (6-mer frequency, TF over GST control) | – | – | 1.01 fold enrichment (6-mer frequency, TF over GST control) | 1.1 fold enrichment (6-mer frequency, TF over GST control) | 1.01 fold enrichment (6-mer frequency, TF over GST control) | 1.04 fold enrichment (6-mer frequency, TF over GST control) | 1.13 fold enrichment (6-mer frequency, TF over GST control) | 1.06 fold enrichment (6-mer frequency, TF over GST control) | 1.02 fold enrichment (6-mer frequency, TF over GST control)
